Active and inactive are the calls of the source. How the source made its calls: active means hit-call score of the fitted dose curve at least 0.9, where 1 is the maximum; inactive means score below 0.9.
Key:
Settings in all cases: mRNA level, 48 h; actives raise or lower the signal
[1] = read-out: Tumor necrosis factor receptor superfamily member 6 (Homo sapiens) (UniProt P25445); assay: LTEA_HepaRG_FAS: Life Technologies and Expression Analysis (LTEA) Assay for Fas cell surface death receptor (FAS) using HepaRG (AID 2283447)
Outline: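 FAS transcript level was measured by TaqMan qRT-PCR against three housekeeping genes after 48 h chemical exposure. Cells were HepaRG, 0.5% DMSO vehicle, with a top concentration of 100 uM and half-log dilutions over eight points, in duplicate.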

[2] = read-out: Fatty acid synthase (Homo sapiens) (UniProt P49327); assay: LTEA_HepaRG_FASN: Life Technologies and Expression Analysis (LTEA) Assay for Fatty Acid Synthase (FASN) using HepaRG (AID 2283448)
Outline: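 FASN transcript measured by TaqMan qRT-PCR, normalised to three housekeeping genes, after 48 h chemical exposure of HepaRG cells. Eight-point half-log series from 100 uM in 0.5% DMSO, duplicates; gain or loss fitted against vehicle.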

[3] = read-out: Cyclin D2 (CCND2), CCND2 (gene 894); assay: LTEA_HepaRG_CCND2: Life Technologies and Expression Analysis (LTEA) Assay for Cyclin D2 (CCND2) using HepaRG (AID 2283449)
Outline: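 CCND2 transcript levels, quantified by qRT-PCR and normalised to three housekeeping genes, were fitted bidirectionally against 0.5% DMSO. HepaRG cultures were dosed 48 h in duplicate with an 8-point half-log series up to 100 uM.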

[4] = read-out: Cyclin Dependent Kinase Inhibitor 1A (CDKN1A), CDKN1A (gene 1026); assay: LTEA_HepaRG_CDKN1A: Life Technologies and Expression Analysis (LTEA) Assay for Cyclin Dependent Kinase Inhibitor 1A (CDKN1A) using HepaRG (AID 2283450)
Outline: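 Differentiated HepaRG cells in serum-free induction medium, exposed 48 h in duplicate to eight half-log concentrations up to 100 uM in 0.5% DMSO. mRNA measured by TaqMan qRT-PCR, normalized to ACTB, GAPDH, POLR2A; bidirectional fit versus DMSO.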

[5] = read-out: Cyclin D1 (CCND1), CCND1 (gene 595); assay: LTEA_HepaRG_CCND1: Life Technologies and Expression Analysis (LTEA) Assay for Cyclin D1 (CCND1) using HepaRG (AID 2283451);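 on AC50: TaqMan qRT-PCR transcript level normalised to ACTB GAPDH and POLR2A housekeeping genes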
Outline: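 Differentiated HepaRG cells exposed 48 h in serum-free induction medium to eight half-log concentrations from 100 uM top, 0.5% DMSO, duplicates. CCND1 mRNA measured by Fluidigm TaqMan qRT-PCR, normalised to ACTB, GAPDH, POLR2A; bidirectional fit.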

[6] = read-out: catalase (CAT), CAT (gene 847); assay: LTEA_HepaRG_CAT: Life Technologies and Expression Analysis (LTEA) Assay for catalase (CAT) using HepaRG (AID 2283452)
Outline: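 Expression of CAT was quantified by TaqMan qRT-PCR with ACTB/GAPDH/POLR2A normalization after 48 h chemical exposure of HepaRG. Eight-point half-log series, top 100 uM, in 0.5% DMSO; gain or loss fitted against vehicle.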

[7] = read-out: flavin-containing dimethylaniline monooxygenases 3 (FMO3), FMO3 (gene 2328); assay: LTEA_HepaRG_FMO3: Life Technologies and Expression Analysis (LTEA) Assay for flavin-containing dimethylaniline monooxygenases 3 (FMO3) using HepaRG (AID 2283453)
Outline: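 FMO3 transcript quantified by TaqMan qRT-PCR against three housekeeping genes after 48 h chemical exposure of HepaRG cells. Eight-point half-log series, top 100 uM, 0.5% DMSO vehicle; phenobarbital 1mM induction control; up- or down-regulation fitted.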

[8] = read-out: Cytochrome P450 (CYP1A1), CYP1A1 (gene 1543); assay: LTEA_HepaRG_CYP1A1: Life Technologies and Expression Analysis (LTEA) Assay for Cytochrome P450 (CYP1A1) using HepaRG (AID 2283454)
Outline: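 Differentiated human HepaRG cells, after 48 h plating, exposed in duplicate for 48 h in serum-free induction medium to 8 half-log concentrations up to 100 uM in 0.5% DMSO. CYP1A1 mRNA by qRT-PCR, normalized to ACTB/GAPDH/POLR2A; bidirectional fit versus DMSO.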

[9] = read-out: CFLAR gene, CFLAR (gene 8837); assay: LTEA_HepaRG_CFLAR: Life Technologies and Expression Analysis (LTEA) Assay for CFLAR gene using HepaRG (AID 2283455)
Outline: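 Transcript level by qRT-PCR (normalized to ACTB, GAPDH and POLR2A) after 48 h chemical exposure of HepaRG cells, top concentration 100 uM with half-log steps, 0.5% DMSO vehicle, duplicates; fitted bidirectionally against DMSO baseline.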

[10] = read-out: Forkhead box O1 (FOXO1), FOXO1 (gene 2308); assay: LTEA_HepaRG_FOXO1: Life Technologies and Expression Analysis (LTEA) Assay for Forkhead box O1 (FOXO1) using HepaRG (AID 2283456)
Outline: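 FOXO1 transcript quantified by qRT-PCR after 48 h chemical exposure (top 100 uM, half-log steps, 0.5% DMSO) of HepaRG cells, housekeeping-normalized (ACTB/GAPDH/POLR2A). Changes fitted in both directions relative to vehicle.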

[11] = read-out: growth arrest and DNA damage 45 (GADD45A), GADD45A (gene 1647); assay: LTEA_HepaRG_GADD45A: Life Technologies and Expression Analysis (LTEA) Assay for growth arrest and DNA damage 45 (GADD45A) using HepaRG (AID 2283458)
Outline: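 GADD45A expression was measured by TaqMan qRT-PCR against three housekeeping genes (ACTB, GAPDH, POLR2A) after 48 h treatment of HepaRG cells. Eight-point half-log series up to 100 uM in 0.5% DMSO, run in duplicate.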

[12] = read-out: ABC Transporter (ABCB1), ABCB1 (gene 5243); assay: LTEA_HepaRG_ABCB1: Life Technologies and Expression Analysis (LTEA) Assay for ABC Transporter (ABCB1) using HepaRG (AID 2283460)
Outline: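 ABCB1 transcript level measured by TaqMan qRT-PCR against three housekeeping genes after 48 h chemical exposure of differentiated HepaRG cells. Top concentration 100 uM, half-log steps, eight points, 0.5% DMSO vehicle; bidirectional fit relative to DMSO.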

[13] = read-out: growth arrest and DNA damage 45 (GADD45B), GADD45B (gene 4616); assay: LTEA_HepaRG_GADD45B: Life Technologies and Expression Analysis (LTEA) Assay for growth arrest and DNA damage 45 (GADD45B) using HepaRG (AID 2283461)
Outline: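 Differentiated human HepaRG cells in serum-free induction medium exposed 48 h in duplicate to eight concentrations, top 100 uM, half-log steps, 0.5% DMSO. GADD45B mRNA by TaqMan qRT-PCR, normalized to ACTB, GAPDH, POLR2A; bidirectional fit versus DMSO.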

[14] = read-out: ABC Transporter (ABCC3), ABCC3 (gene 8714); assay: LTEA_HepaRG_ABCC3: Life Technologies and Expression Analysis (LTEA) Assay for ABC Transporter (ABCC3) using HepaRG (AID 2283462)
Outline: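 Differentiated human HepaRG cells exposed 48 h in serum-free induction medium, 0.5% DMSO vehicle, 8-point half-log series to 100 uM in duplicate. ABCC3 mRNA by qRT-PCR, normalised to ACTB, GAPDH, POLR2A; bidirectional fit vs DMSO.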

[15] = read-out: ABC Transporter (ABCB11), ABCB11 (gene 8647); assay: LTEA_HepaRG_ABCB11: Life Technologies and Expression Analysis (LTEA) Assay for ABC Transporter (ABCB11) using HepaRG (AID 2283463)
Outline: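 ABCB11 transcript levels quantified by TaqMan qRT-PCR against three housekeeping genes after 48 h chemical exposure of HepaRG cultures. Concentrations up to 100 uM in half-log steps, 0.5% DMSO vehicle; both induction and suppression scored.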

[16] = read-out: ABC Transporter (ABCC2), ABCC2 (gene 1244); assay: LTEA_HepaRG_ABCC2: Life Technologies and Expression Analysis (LTEA) Assay for ABC Transporter (ABCC2) using HepaRG (AID 2283464)
Outline: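 Differentiated HepaRG cells in serum-free induction medium exposed 48 h to eight half-log concentrations up to 100 uM, 0.5% DMSO, in duplicate. ABCC2 mRNA measured by qRT-PCR (TaqMan, Fluidigm), normalized to ACTB, GAPDH and POLR2A. Fitted in both directions against DMSO.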

[17] = read-out: Broad substrate specificity ATP-binding cassette transporter ABCG2 (Homo sapiens) (UniProt Q9UNQ0); assay: LTEA_HepaRG_ABCG2: Life Technologies and Expression Analysis (LTEA) Assay for ABC Transporter (ABCG2) using HepaRG (AID 2283465)
Outline: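 ABCG2 transcript was quantified by TaqMan qRT-PCR against three housekeeping genes in HepaRG cells. Cells were treated in duplicate for 48 h across an 8-point half-log series up to 100 uM, with 0.5% DMSO vehicle. Gain or loss versus DMSO was fit.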

[18] = read-out: ATP-citrate lyase (ACLY), ACLY (gene 47); assay: LTEA_HepaRG_ACLY: Life Technologies and Expression Analysis (LTEA) Assay for ATP-citrate lyase (ACLY) using HepaRG (AID 2283466)
Outline: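 ACLY mRNA quantified by qRT-PCR on Fluidigm arrays against three housekeeping genes, after 48 h chemical treatment of HepaRG cells (top concentration 100 uM, half-log steps, 0.5% DMSO vehicle). Up- or down-regulation fitted relative to DMSO.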

[19] = read-out: Forkhead box O3 (FOXO3), FOXO3 (gene 2309); assay: LTEA_HepaRG_FOXO3: Life Technologies and Expression Analysis (LTEA) Assay for Forkhead box O3 (FOXO3) using HepaRG (AID 2283459)
Outline: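 FOXO3 transcript measured by qRT-PCR (normalized to ACTB, GAPDH, POLR2A) after 48 h exposure of HepaRG cells in serum-free induction medium. Duplicates, eight half-log concentrations up to 100 uM, 0.5% DMSO; gain or loss fitted against DMSO.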

Measured: AC50

Sequence of Broad substrate specificity ATP-binding cassette transporter ABCG2 (Homo sapiens) (Q9UNQ0 whole entry, looked up): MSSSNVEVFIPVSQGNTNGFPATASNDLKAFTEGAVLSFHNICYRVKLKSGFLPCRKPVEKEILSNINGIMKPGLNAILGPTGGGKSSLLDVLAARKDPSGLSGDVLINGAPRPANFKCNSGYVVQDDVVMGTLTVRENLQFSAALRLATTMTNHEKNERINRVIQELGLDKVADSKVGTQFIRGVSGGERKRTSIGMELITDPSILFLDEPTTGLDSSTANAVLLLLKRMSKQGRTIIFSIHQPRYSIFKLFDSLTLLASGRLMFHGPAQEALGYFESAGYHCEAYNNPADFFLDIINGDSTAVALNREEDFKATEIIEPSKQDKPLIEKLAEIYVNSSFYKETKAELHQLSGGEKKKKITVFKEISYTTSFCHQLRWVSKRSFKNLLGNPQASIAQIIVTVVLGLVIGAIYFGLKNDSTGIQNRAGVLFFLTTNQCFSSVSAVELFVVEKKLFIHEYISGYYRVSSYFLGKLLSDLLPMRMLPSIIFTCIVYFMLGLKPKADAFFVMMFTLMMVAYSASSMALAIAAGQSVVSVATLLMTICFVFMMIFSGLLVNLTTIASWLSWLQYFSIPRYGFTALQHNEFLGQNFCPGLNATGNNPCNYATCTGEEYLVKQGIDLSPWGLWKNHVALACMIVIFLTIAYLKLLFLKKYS
Sequence of Fatty acid synthase (Homo sapiens) (P49327 whole entry, looked up): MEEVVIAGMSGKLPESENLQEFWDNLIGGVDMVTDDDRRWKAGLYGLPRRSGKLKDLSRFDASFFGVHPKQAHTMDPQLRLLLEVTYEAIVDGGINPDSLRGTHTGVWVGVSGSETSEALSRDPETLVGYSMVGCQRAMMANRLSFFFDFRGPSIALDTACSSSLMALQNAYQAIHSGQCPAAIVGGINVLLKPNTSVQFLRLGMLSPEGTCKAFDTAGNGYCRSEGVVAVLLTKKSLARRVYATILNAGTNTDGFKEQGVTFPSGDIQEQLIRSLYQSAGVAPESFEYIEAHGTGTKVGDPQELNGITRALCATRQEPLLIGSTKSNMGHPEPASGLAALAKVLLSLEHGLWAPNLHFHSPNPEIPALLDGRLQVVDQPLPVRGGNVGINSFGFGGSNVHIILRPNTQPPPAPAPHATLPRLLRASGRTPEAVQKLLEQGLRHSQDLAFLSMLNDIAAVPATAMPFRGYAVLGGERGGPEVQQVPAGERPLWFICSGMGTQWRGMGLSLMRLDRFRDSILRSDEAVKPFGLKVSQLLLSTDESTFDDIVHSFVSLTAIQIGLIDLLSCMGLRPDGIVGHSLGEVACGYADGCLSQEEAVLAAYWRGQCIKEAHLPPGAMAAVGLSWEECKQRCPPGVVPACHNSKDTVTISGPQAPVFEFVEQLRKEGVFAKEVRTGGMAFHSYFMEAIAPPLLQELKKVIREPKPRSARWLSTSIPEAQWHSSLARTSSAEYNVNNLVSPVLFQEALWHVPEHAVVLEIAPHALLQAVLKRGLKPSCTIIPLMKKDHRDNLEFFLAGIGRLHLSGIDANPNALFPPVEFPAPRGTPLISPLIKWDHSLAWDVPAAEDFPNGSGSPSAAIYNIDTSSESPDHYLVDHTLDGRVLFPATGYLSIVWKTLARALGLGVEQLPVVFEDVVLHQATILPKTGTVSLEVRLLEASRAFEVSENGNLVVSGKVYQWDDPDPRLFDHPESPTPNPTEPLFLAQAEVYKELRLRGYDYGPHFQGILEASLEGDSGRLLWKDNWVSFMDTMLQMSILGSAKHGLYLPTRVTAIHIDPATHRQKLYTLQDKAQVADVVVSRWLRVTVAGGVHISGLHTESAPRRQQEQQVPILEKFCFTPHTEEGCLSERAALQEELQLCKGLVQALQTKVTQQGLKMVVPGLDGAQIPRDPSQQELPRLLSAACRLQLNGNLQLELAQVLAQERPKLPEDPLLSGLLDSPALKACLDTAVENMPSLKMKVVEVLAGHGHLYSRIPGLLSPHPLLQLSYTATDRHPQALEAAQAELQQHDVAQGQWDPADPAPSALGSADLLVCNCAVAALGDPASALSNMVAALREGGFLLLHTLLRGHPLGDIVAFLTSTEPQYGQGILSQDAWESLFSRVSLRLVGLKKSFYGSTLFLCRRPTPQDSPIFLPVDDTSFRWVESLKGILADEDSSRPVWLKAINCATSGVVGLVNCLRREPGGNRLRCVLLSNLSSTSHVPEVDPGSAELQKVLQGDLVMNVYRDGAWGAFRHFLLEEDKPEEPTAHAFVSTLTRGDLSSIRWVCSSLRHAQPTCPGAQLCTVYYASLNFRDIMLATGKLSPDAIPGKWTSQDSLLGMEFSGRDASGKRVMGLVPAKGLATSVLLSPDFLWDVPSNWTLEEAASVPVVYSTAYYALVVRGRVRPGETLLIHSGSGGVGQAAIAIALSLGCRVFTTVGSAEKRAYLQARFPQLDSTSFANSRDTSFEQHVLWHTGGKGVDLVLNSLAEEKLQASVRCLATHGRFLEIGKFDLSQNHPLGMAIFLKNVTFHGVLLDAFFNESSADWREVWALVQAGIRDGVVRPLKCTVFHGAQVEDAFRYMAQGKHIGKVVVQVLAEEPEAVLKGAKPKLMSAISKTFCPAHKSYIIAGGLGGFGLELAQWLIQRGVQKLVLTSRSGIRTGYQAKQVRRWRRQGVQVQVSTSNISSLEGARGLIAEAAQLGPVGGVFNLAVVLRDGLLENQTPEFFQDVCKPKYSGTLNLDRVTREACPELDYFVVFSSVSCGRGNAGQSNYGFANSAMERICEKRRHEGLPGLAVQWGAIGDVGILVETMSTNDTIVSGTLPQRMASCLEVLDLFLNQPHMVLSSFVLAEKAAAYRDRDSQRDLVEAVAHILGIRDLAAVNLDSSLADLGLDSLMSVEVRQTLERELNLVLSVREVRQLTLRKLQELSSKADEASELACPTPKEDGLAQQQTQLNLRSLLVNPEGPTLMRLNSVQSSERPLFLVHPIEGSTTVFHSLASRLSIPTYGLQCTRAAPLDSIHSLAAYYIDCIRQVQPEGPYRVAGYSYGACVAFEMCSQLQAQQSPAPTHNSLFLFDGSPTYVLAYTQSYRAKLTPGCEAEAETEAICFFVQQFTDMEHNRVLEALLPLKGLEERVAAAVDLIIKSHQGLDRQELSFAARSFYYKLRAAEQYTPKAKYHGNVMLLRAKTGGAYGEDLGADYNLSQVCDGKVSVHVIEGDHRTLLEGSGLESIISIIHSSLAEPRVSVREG

CCOP(=S)(Oc1cnc(C(C)(C)C)nc1)OC(C)C (configuration not stated)
active: [2] 82.4 µM | [5] 50 µM | [6] 5.63 µM | [7] 4.99 µM | [8] 35 µM | [12] 19.4 µM | [15] 1.84 µM | [18] 85.6 µM
not listed: [19]
inactive: all other assays above

CCNc1nc(Cl)nc(NC(C)(C)C#N)n1
active: [8] 24.9 µM | [16] 5.92 µM
not listed: [19]
inactive: all other assays above

CCCCOC(=O)c1ccccc1C(=O)O
active: [8] 36.1 µM
not listed: [14]
inactive: all other assays above

CCCOCC(=Nc1ccc(Cl)cc1C(F)(F)F)n1ccnc1
inactive: [1] | [3] | [4] | [5] | [11] | [14]
active: [2] 50 µM | [6] 37.6 µM | [7] 73 µM | [8] 12.8 µM | [9] 50 µM | [10] 50 µM | [19] 40 µM | [12] 80.5 µM | [13] 92 µM | [15] 17.6 µM | [16] 78.4 µM | [17] 15.8 µM | [18] 88.6 µM

CNc1cnn(-c2cccc(C(F)(F)F)c2)c(=O)c1Cl
active: [2] 18 µM | [7] 38.8 µM | [8] 3.99 µM | [19] 31.1 µM | [12] 74.9 µM | [15] 20.1 µM | [17] 17.4 µM
not listed: [13]
inactive: all other assays above

CCCOc1nn(C(=O)NS(=O)(=O)c2ccccc2C(=O)OC)c(=O)n1C
active: [3] 67.7 µM
not listed: [19]
inactive: all other assays above

O=c1ccc(=O)[nH][nH]1
not listed: [19]
inactive: all other assays above

Source: PubChem BioAssay (EPA / NIEHS)
